Test results from PubChem BioAssay (NCI).
This is part of a sample that, as a whole, favours compounds with a hit. Of some 79,000 tested, about 15% had one in any assay. Rule as the data show it: active = growth inhibition above about 70%; inactive = the rest.

How the values were obtained:
[1] = NCI Yeast Anticancer Drug Screen. Data for the rad50 strain (AID 155);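 also: 0% = growth of vehicle-only cultures of the same strain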; settings: S. cerevisiae rad50 strain growth inhibition; at 50.0 µM; hits give high values
How it was run: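 Relative growth inhibition (compound vs vehicle) was measured in yeast with a defined repair-gene alteration.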

[2] = NCI Yeast Anticancer Drug Screen. Data for the mec2-1 strain (AID 157); settings: S. cerevisiae mec2-1 strain, at 50.0 µM, hits give high values
How it was run: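 mec2-1 yeast strain, carrying an alteration in DNA damage repair or cell cycle control, was exposed to compounds; growth inhibition was measured relative to vehicle-treated controls.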

[3] = NCI Yeast Anticancer Drug Screen. Data for the sgs1 mgt1 strain (AID 161);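 also: 0% = growth of cultures given vehicle only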; settings: S. cerevisiae sgs1 mgt1 strain, at 50.0 µM, hits give high values
How it was run: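 Percent growth inhibition was derived by comparing compound-exposed mutant yeast with vehicle-exposed cultures. The strain carries alterations in DNA damage repair.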

[4] = NCI Yeast Anticancer Drug Screen. Data for the cln2 rad14 strain (AID 165);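 also: 0% = growth equal to vehicle treated cultures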; settings: S. cerevisiae cln2 rad14 strain, at 50.0 µM, hits give high values
How it was run: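 Yeast carrying cln2 and rad14 alterations (cell cycle control and DNA damage repair) were exposed to compounds. Growth inhibition was measured against vehicle-treated controls.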

[5] = NCI Yeast Anticancer Drug Screen. Data for the bub3 strain (AID 167); settings: S. cerevisiae bub3 mutant strain, at 50.0 µM, hits give high values
How it was run: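 Screening used yeast with an engineered genetic alteration affecting cell cycle control. Compound-exposed cultures were compared with vehicle cultures, and reduced growth was taken as inhibition.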

[6] = NCI Yeast Anticancer Drug Screen. Data for the mlh1 rad18 strain (AID 175); settings: S. cerevisiae mlh1 rad18 strain growth inhibition; at 50.0 µM; hits give high values
How it was run: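 Growth inhibition of the yeast strain was measured after compound exposure and expressed relative to vehicle-treated controls. The strain carries defined defects in DNA damage repair.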

Measured: growth inhibition

O=C1NC2(c3ccccc3)CCCCC2O1 (stereo unspecified)
inactive: [1] -4.95% | [2] -3.05% | [3] -5.95% | [4] 1.95% | [5] -6.35% | [6] -6.6%

CCOC(=O)/C(O)=C(/C=NC(=S)c1ccncc1)C(=O)OCC
inactive: [1] -28.2% | [2] -29.8% | [3] -15.3% | [4] -6.45% | [5] -13.8% | [6] -31%

CN(N)C(=O)Nc1cccc(Cl)c1
inactive: [1] 13.1% | [2] 8.55% | [3] 16.4% | [4] -5.25% | [5] 2.7% | [6] 17.3%

CCCCCCCCCC(=O)N/N=C/c1c[nH]c2ccccc12
inactive: [1] 0.95% | [2] 28.4% | [3] 20.7% | [4] -8.75% | [5] 29.1% | [6] 21.9%

CC1=CC(=O)C(=Ic2ccccc2)C(=O)O1
inactive: [1] 11.2% | [2] -8.25% | [3] 4.6% | [4] 9.65% | [5] -3.85% | [6] 14.6%

Cc1csc2nc(-c3ccncc3)cn12
inactive: [1] 10.7% | [2] 10.1% | [3] -14% | [4] 1.4% | [5] 37.1% | [6] 23.1%

CN(CC(=O)O)Cc1oc(CO)cc(=O)c1O
inactive: [1] -9.45% | [2] -9.5% | [3] -6.1% | [4] -37.5% | [5] -40% | [6] -14.3%

O=[N+]([O-])c1cccc(/C=C/COc2ccccc2)c1
inactive: [1] -1.35% | [2] -10.4% | [3] -10.8% | [4] -48.7% | [5] 10.6% | [6] -18.9%

NC(=O)c1ccc(Cl)cc1
inactive: [1] 33% | [2] 14.2% | [3] 15.5% | [4] 14.4% | [5] -0.6% | [6] 2%

CCCCCCCCCCCCCCCCCCCCCC
inactive: [1] -28.1% | [2] -26.1% | [3] -8.7% | [4] 0% | [5] -25.9% | [6] -18.1%

O=C(CCl)OCc1ccc(Cl)cc1
inactive: [1] 4.5% | [2] 2.55% | [3] -3.75% | [4] -27.8% | [5] 1.25% | [6] -9.45%

O=C(NO)/C(CC(=O)c1ccc(O)cc1O)=N\O
inactive: [1] 4.05% | [2] -5.5% | [3] -8.65% | [4] -0.7% | [5] -11.2% | [6] 16.9%

CCOC(=O)c1c[nH]n(Cc2ccccc2)c1=O
inactive: [1] 12% | [2] 13.4% | [3] 2.95% | [4] -23.2% | [5] 13.6% | [6] -1.2%

C#CC(CC(C)CC(C)(C)C)N(C)C (stereo unspecified)
inactive: [1] 39% | [2] 22.8% | [3] 16.2% | [4] 17.8% | [5] 3.8% | [6] 31.3%

COc1cc(OC)c(C2c3cc4c(cc3OC(C)(N3CCCC3)C2C)OCO4)c(OC)c1 (stereo unspecified)
inactive: [1] 4.5% | [2] 14.6% | [3] 5.25% | [4] -8.65% | [5] 9.45% | [6] 20.3%

CC(=O)OC(C)(C)c1ccc2c(c1)C(=O)C[C@@H]1[C@](C)(C#N)CCC[C@]21C
inactive: [1] 46.6% | [2] 0.3% | [3] -2.75% | [4] -5.35% | [5] 52.1% | [6] 35.5%

CCC(C)C(=O)OCC1(c2ccc(C)cc2OC(=O)C(C)C)CO1 (stereo unspecified)
inactive: [1] 15.7% | [2] -2.45% | [3] 19.2% | [4] -1% | [5] -6% | [6] 12.2%

CCC(C(=O)O)C(C)(C)O (stereo unspecified)
inactive: [1] -10.8% | [2] -11.1% | [3] -7.95% | [4] 7.05% | [5] -0.85% | [6] -15.3%

N#CC1(NC(=O)N(CCCl)N=O)CCCCC1
inactive: [1] 4.8% | [2] 1.25% | [3] -0.6% | [4] 5.65% | [5] 9.95% | [6] -27.9%

Cc1ccc(N(C)c2cc(=O)n(C)c(=O)[nH]2)cc1C
inactive: [1] 14.4% | [2] 16.2% | [3] 10.3% | [4] 28.3% | [5] 12.4% | [6] 14.4%

CC1(C)OC(=O)C=C([O-])O1.CC1(C)OC(=O)C=C([O-])O1.O=c1c(O)c(-c2ccc([O-])cc2[O-])oc2cc(O)cc(O)c12.[Ti+4]
inactive: [1] -45.6% | [2] 9.05% | [3] -29.4% | [4] -7.85% | [5] -4.55% | [6] -16.2%
